Test results published in ChEMBL document CHEMBL3433997, “St. Jude Leishmania screening dataset” (2016).

Columns and labels:
Type in all cases: functional
[1] = biological target: Solute carrier family 2, facilitated glucose transporter member 1 (Homo sapiens) (UniProt P11166); assay: ST_JUDE_LEISH: Cytotoxicity at 2uM final concentration against transgenic Leishmania Mexicana promastigotes LmGLUT1 that are glucose transport deficient and complemented with the human glucose transporter GLUT1. Activity is measured by DNA content using SYBR green in vitro
[2] = biological target: Hexose transporter 1 (Plasmodium falciparum) (UniProt O97467); assay: ST_JUDE_LEISH: Cytotoxicity at 2uM final concentration against transgenic Leishmania Mexicana promastigotes LmPfHT that are glucose transport deficient and complemented with the Plasmodium falciparum hexose transporter. Activity is measured by DNA content using SYBR green in vitro
[3] = biological target: Glucose transporter (Leishmania mexicana) (UniProt O61059); assay: ST_JUDE_LEISH: Cytotoxicity at 2uM final concentration against transgenic Leishmania Mexicana promastigotes LmGT2 that are glucose transport deficient and complemented with the L. Mexicana glucose transporter 2. Activity is measured by DNA content using SYBR green in vitro

Chain of Solute carrier family 2, facilitated glucose transporter member 1 (Homo sapiens) (P11166 whole entry): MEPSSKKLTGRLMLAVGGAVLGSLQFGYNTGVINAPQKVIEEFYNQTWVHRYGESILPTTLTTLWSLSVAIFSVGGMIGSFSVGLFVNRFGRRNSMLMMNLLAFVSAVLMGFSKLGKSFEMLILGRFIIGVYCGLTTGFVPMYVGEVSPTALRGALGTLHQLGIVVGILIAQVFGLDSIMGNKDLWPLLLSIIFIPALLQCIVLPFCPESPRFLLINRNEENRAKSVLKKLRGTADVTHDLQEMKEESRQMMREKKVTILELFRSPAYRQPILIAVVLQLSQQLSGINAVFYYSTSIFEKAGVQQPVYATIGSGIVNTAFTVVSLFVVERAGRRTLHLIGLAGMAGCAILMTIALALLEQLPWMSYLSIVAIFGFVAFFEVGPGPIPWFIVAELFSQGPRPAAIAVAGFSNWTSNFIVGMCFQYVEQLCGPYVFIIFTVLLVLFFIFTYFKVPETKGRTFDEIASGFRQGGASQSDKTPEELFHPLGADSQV

Compound | inhibition [1] | inhibition [2] | inhibition [3]
COc1ccc2ncc(F)c(CCN3CC(O)C(CNCc4ccccc4)C3)c2n1 (stereo unspecified) | 7.65% | 5.1% | 4.78%
COc1ccc(S(=O)(=O)N(CCCN2CCN(C)CC2)Cc2csc(-c3ccc(CNCc4ccccc4)cc3)n2)cc1 | -1.13% | 2.47% | 1.67%
Cc1cccc2nc(-c3ccc(-c4cccc(NC(=O)Nc5ccsc5)c4)s3)[nH]c12 | 0.98% | 2.82% | 1.03%
O=C(/C=C/c1ccc(Cl)c(Cl)c1)NCCCCCN1CCC(NC(=S)Nc2ccc(F)cc2F)CC1 | 16.5% | 14.9% | 14.5%
CCn1cc(CN2CCCC(C(=O)Nc3ccc(-c4nc5ccccc5[nH]4)cc3)C2)cn1 (stereo unspecified) | 3.25% | 3.52% | 2.06%
Cc1cccc2nc(-c3ccc(-c4cccc(CN5CCC(CO)CC5)c4)s3)[nH]c12 | 1.48% | 0.4% | 1.75%
O=S(=O)(c1ccc(OCc2ccc(Cl)cc2)cc1)c1cc2c(cc1OCc1ccccc1)CCN(C1CCC1)CC2 | 7.19% | 4.84% | 7.79%
N#CC(c1ccc(Cl)cc1)c1ccc2c(C(F)(F)F)cc(C(F)(F)F)nc2n1 (stereo unspecified) | 2.34% | 2.87% | 0.92%
COc1ccc(-c2ccc3c(-c4ccc(F)cc4)cnc(N)c3c2)cn1 | -1.25% | -1.33% | -0.22%
CC(C)[C@H](NC(=O)c1c(F)cccc1F)C(=O)Nc1ccc(Cc2nc3ccccc3s2)cc1 | 4.82% | 4.54% | 4.17%
O=S(=O)(Nc1ccc(CCN2CCC(N3CCCCC3)CC2)cc1)c1ccc2ccccc2c1 | 4.91% | 11.2% | 4.79%
CC1CN(c2cnn(C/C=C/c3ccc(NC(=O)c4ccc5nonc5c4)cc3)c(=O)c2Cl)CC(C)N1 (stereo unspecified) | 4.72% | 4.17% | 3.26%
COc1cccc2c(NCCNc3ccnc4c(OC)cccc34)ccnc12 | 6.77% | 6.99% | 7.99%
Cc1cc(C)cc(CC(=O)N2CCC(n3c(C)nc4ccc(C)cc43)CC2)c1 | 2.35% | 1.45% | 1.51%
CCc1ccc(C2=Nn3c(nnc3-c3cccs3)SC2)cc1 | 2.35% | 1.1% | -0.08%
Cn1c(=N)n(CC(=O)N2CCc3ccc(Cl)cc3C2Cc2ccc(Cl)c(Cl)c2)c2ccccc21 (stereo unspecified) | 0.36% | 1.29% | 5.67%
COc1cccc(CNC(=O)NC2CCN(c3ccnc(Nc4cc(OC)c(OC)c(OC)c4)n3)C2)c1 (stereo unspecified) | 2.39% | 1.6% | 2.88%
